Measurements as given in PubChem BioAssay (NCATS).
Results filed as inconclusive are left out. Calls of active or inactive are those of the source. Unless noted, the call rests on the fitted dose curve; in most records, active means well fitted curve in the direction sought with a large enough effect; inconclusive means small, poorly fitted or top-dose-only effect, or another doubt; inactive means no such curve, though single readings can be large; an effect the other way counts as inactive or inconclusive.

Tests used:
[1] = AP1 Signaling Pathway (AID 357; active means well fitted curve in either direction with a large enough effect, not every such curve was filed as active;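 further: ME-180 reporter cells stimulated with EGF at its EC50 level; on the % scale 0 is the no-effect control and ±100 the full control effect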); conditions: ME-180 AP-1-bla reporter, EGF-induced, beta-lactamase ratio, 5 h; at 17.2 µM (top of the series) unless noted
Outline: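 Modulation of EGF-driven AP-1 transcription was assessed with a beta-lactamase reporter in ME-180 cells. Compound and EC50 EGF were co-incubated 5 hours at 37 °C before 2.5-hour CCF4 loading at room temperature and dual-emission reading.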

[2] = biological target: Glucocorticoid receptor (Homo sapiens) (UniProt P04150); test: GR-GFP Redistribution (AID 450;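 active means compounds whose dose series gives a full or clear partial fitted curve of increased nuclear translocation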; further: potency means the concentration at half of the fitted maximal effect)
Chain of Glucocorticoid receptor (Homo sapiens) (P04150 whole entry, looked up, the tested form may be a part): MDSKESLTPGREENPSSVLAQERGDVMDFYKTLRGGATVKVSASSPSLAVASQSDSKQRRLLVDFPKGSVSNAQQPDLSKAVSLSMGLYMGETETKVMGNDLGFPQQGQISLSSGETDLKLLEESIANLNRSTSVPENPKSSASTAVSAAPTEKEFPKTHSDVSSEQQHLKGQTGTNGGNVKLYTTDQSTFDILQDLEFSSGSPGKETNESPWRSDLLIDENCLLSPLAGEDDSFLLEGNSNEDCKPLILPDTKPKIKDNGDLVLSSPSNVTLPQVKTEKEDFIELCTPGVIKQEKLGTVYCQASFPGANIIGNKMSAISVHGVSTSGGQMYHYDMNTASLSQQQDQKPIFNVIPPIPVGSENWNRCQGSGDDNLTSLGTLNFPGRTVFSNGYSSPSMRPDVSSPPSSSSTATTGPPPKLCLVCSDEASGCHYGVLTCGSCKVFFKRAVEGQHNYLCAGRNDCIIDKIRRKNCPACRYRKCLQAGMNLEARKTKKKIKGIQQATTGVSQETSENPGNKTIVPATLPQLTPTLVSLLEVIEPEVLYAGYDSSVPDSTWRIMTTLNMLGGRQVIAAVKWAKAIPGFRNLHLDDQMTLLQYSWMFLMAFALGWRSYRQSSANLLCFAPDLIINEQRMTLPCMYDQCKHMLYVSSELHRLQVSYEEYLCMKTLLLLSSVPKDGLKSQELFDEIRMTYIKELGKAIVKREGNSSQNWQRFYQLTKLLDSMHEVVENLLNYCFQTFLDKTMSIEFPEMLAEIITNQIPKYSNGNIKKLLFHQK

[3] = biological target: Cytochrome P450 1A2 (Homo sapiens) (UniProt P05177); test: p450-cyp1a2 (AID 410; calls by dose curve; further: potency means the concentration at half of the fitted maximal effect;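 on activity change, negative = inhibition: -100% = full effect of reference inhibitor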)
Chain of Cytochrome P450 1A2 (Homo sapiens) (P05177 whole entry, looked up): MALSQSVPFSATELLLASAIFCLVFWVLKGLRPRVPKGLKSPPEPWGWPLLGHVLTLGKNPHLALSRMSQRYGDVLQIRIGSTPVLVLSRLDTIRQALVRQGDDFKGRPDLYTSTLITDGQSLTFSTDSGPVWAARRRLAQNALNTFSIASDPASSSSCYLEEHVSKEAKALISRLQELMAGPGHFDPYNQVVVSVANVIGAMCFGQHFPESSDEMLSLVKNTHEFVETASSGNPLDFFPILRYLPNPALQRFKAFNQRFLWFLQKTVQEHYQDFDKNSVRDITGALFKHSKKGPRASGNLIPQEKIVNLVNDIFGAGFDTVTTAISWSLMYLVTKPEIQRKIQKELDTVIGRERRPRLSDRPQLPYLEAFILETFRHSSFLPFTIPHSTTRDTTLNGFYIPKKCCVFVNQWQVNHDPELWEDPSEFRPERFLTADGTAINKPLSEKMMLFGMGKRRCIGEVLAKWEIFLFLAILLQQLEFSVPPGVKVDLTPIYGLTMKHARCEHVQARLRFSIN
Outline: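 Inhibition was calculated relative to 57 uM furafylline (full inhibition). The reaction used human CYP1A2 at 20nM with Luciferin-ME at its Km, 100uM, driven by an NADPH-regenerating system for 60 min at room temperature.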

[4] = biological target: Glucocorticoid receptor (Homo sapiens) (UniProt P04150); test: GR-EFC Redistribution (AID 451; calls by dose curve; further: potency means the concentration at half of the fitted maximal effect); conditions: CHO-K1 GR-EFC translocation, beta-gal luminescence, 2 h
Outline: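 CHO-K1 cells stably expressing nuclear-localized β-gal enzyme acceptor and GR fused C-terminally to the enzyme donor fragment; ligand-driven nuclear translocation restores β-gal by complementation. Compounds titrated up to 46 uM final, 2 h at 37 °C; luminescence read.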

[5] = NFAT Signaling Pathway (AID 444; active means well fitted curve in either direction with a large enough effect, not every such curve was filed as active;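 further: carbachol stimulus at about its EC50 of 1 µM final; on the % scale 0 is the no-effect control and ±100 the full control effect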); conditions: Jurkat NFAT-bla M1, carbachol, beta-lactamase ratio, 5 h; at 17.2 µM (top of the series) unless noted
Outline: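 Jurkat cells carrying an NFAT-driven β-lactamase reporter and co-transfected muscarinic M1 receptor were treated with compound plus carbachol (1 uM final, an EC50 level) for 5 h at 37 °C. CCF4 loading followed for 1 h at RT; 460/530 nm ratio gave %activity.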

[6] = Stat Signaling Pathway (AID 446; active means well fitted curve in either direction with a large enough effect, not every such curve was filed as active;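 further: ME-180 cervical cancer cells given 40 pM IL-6 alongside compound; SIE-controlled beta-lactamase reporter measured as 460/530 nm FRET emission ratio; on the % scale 0 is the no-effect control and ±100 the full control effect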); conditions: ME-180 SIE beta-lactamase reporter, IL-6 stimulated, 5 h; at 17.2 µM (top of the series) unless noted
Outline: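 Screening format detects activators and inhibitors alike: ME-180 SIE-bla cells stimulated at 40 pM IL-6 for 5 hrs with compound, then dual-emission beta-lactamase read at 405 nm excitation.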

[7] = biological target: 3',5'-cyclic-AMP phosphodiesterase 4B (Homo sapiens) (UniProt Q07343); test: qHTS Assay for Inhibitors of PDE-IV (AID 607; active means well fitted activation curve with a large enough effect in the main read-out, with a control signal flat, not every such curve was filed as active; further: % of control where 0% means no effect)
Chain of 3',5'-cyclic-AMP phosphodiesterase 4B (Homo sapiens) (Q07343 whole entry, looked up): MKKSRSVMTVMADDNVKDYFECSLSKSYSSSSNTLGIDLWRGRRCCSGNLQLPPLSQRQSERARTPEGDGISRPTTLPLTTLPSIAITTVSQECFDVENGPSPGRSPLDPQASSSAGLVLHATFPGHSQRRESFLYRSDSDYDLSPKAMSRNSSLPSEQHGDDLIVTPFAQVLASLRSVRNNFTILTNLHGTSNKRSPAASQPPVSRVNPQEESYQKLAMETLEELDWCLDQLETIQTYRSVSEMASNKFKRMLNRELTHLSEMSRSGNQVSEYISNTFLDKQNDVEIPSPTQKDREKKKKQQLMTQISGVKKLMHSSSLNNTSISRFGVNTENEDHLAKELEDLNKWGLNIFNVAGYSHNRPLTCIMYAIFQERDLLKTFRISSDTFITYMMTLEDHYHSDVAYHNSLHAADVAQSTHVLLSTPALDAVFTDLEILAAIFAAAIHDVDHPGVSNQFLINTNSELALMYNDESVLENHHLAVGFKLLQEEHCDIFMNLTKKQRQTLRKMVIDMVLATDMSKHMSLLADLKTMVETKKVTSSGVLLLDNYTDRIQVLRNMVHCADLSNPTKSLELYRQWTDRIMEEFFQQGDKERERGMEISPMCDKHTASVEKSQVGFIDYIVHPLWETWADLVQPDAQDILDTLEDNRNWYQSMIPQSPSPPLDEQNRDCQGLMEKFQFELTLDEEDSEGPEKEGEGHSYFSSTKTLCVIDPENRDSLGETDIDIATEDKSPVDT
Outline: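 The readout is membrane depolarisation from a cAMP-sensing CNG channel, detected with a potential dye at ex 535/em 590. Cells were HEK293-derived (endogenous PDE-IV) at 1000 cells/well, titrated up to 22.9 uM final.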

[8] = biological target: Guanine nucleotide-binding protein G(i) subunit alpha-1 (Homo sapiens) (UniProt P63096); test: qHTS Assay for Inhibitors of RGS12 GoLoco Motif Activity (Green Fluorophore) (AID 879);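 further: 0% = labeled peptide with Gαi1 and full inhibition = labeled peptide alone without protein; negative values mean loss of peptide binding seen as reduced polarization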
Chain of Guanine nucleotide-binding protein G(i) subunit alpha-1 (Homo sapiens) (P63096 whole entry, looked up): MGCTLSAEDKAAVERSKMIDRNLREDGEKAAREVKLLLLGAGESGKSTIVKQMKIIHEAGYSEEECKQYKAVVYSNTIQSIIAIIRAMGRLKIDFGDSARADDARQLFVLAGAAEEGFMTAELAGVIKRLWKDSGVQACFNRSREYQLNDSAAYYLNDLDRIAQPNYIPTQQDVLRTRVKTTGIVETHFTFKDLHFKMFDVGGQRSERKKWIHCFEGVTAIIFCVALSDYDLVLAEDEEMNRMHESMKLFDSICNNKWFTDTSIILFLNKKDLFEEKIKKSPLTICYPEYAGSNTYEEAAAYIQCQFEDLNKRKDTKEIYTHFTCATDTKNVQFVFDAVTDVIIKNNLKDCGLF
Outline: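 Fluorescence polarization assay: 50 nM Gαi1 with 10 nM FITC-labeled RGS12 GoLoco peptide in 10 mM Tris pH 7.5, 150 mM NaCl, 0.1 mM GDP, 0.05% NP40, 10 min at room temperature with compound.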

[9] = biological target: Cytochrome P450 3A4 (Homo sapiens) (UniProt P08684); test: qHTS Assay for Activators of Cytochrome P450 3A4 (AID 885); further: nearly all actives have a fitted effect of over 65% in size
Chain of Cytochrome P450 3A4 (Homo sapiens) (P08684 whole entry, looked up): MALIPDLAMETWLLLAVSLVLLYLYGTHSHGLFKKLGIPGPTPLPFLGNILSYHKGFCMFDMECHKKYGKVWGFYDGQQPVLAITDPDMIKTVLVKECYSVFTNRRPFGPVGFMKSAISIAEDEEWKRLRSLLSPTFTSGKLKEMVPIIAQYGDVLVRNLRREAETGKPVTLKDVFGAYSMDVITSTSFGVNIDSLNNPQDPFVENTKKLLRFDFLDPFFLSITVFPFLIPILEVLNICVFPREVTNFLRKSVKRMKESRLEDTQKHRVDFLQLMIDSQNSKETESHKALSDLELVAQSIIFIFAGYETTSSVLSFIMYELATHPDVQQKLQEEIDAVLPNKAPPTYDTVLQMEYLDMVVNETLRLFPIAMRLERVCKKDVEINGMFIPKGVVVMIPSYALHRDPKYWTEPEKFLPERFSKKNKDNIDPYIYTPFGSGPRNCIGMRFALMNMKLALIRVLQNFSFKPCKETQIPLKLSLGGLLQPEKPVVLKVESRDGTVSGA
Outline: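 Steps: enzyme/substrate mix dispensed; compound added, 10 min RT; NADPH regeneration solution added, 60 min RT; luciferin detection buffer stops reaction; 20 min later luminescence measured.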

[10] = qHTS Assay for Identification of Small Molecule Antagonists for NFkB Signaling Pathway (AID 895; active means well fitted inhibition curve with a large enough effect in the signal ratio, with a control signal flat, not every such curve was filed as active; the % refers to the signal ratio; further: potency means the concentration at half of the fitted maximal effect)
Outline: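 NFkB-bla ME-180 cervical carcinoma cells with beta-lactamase reporter under NFkB response element; compounds added, then TNF alpha at 10 pM final (EC50), 5 h at 37 C. LiveBLAzer substrate 2 h, room temperature; emission 460/530 nm at 405 nm excitation.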

[11] = biological target: Pyruvate kinase (Leishmania mexicana) (UniProt Q27686); test: qHTS Validation Assay for Inhibitors of Leishmania Mexicana Pyruvate Kinase (AID 945);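 further: 0% = DMSO only neutral control wells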
Chain of Pyruvate kinase (Leishmania mexicana) (Q27686 2-499 E452W): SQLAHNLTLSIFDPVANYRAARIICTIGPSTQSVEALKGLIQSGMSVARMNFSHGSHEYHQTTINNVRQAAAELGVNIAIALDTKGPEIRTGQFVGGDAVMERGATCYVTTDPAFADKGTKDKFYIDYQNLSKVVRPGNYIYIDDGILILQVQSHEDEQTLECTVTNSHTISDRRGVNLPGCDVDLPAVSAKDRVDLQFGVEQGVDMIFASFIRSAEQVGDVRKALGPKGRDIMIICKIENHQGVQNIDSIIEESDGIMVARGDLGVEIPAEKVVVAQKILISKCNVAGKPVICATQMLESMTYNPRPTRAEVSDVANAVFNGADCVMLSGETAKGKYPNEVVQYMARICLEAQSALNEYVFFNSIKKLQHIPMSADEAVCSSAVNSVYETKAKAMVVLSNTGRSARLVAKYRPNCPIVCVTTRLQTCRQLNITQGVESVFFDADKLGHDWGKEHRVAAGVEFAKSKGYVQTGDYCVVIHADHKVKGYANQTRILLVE
Outline: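 Eight-point qHTS titrations; enzyme 0.2 nM LmPYK (E451W mutant); substrates 0.5 mM PEP, 0.1 mM ADP; 7 mM MgCl2; 1 h room temperature; PKLight luminescence normalized to neutral control.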

[12] = biological target: Pyruvate kinase PKM (Homo sapiens) (UniProt P14618); test: qHTS Assay for Activators of Human Muscle Pyruvate Kinase (AID 954; active means well fitted curve in the direction sought with a large enough effect, not every such curve was filed as active;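 further: 0% = uninhibited enzyme and -100% = no enzyme or full thiadiazolimine inhibition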)
Chain of Pyruvate kinase PKM (Homo sapiens) (P14618 whole entry, looked up): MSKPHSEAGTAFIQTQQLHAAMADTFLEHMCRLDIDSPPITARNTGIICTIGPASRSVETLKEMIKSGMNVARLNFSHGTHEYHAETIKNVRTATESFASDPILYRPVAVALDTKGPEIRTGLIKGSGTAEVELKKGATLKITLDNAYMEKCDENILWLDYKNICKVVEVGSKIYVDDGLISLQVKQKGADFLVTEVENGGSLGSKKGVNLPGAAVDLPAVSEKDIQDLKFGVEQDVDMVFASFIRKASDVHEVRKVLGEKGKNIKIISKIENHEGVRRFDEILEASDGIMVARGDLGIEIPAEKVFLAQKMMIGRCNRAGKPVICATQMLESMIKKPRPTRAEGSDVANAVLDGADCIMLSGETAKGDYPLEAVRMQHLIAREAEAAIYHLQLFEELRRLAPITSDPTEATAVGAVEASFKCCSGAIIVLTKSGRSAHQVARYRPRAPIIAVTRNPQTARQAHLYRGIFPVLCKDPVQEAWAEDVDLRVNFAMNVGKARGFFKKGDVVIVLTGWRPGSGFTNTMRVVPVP
Outline: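 Reaction: 0.1 nM purified PKM2 with 0.5 mM phosphoenolpyruvate and 0.1 mM ADP, room temperature, 1 h. Readout: luciferase-based ATP luminescence after stop reagent. Activators judged against a 0.3 nM enzyme column.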

[13] = biological target: Alpha-galactosidase A (Homo sapiens) (UniProt P06280); test: Counterscreen for Glucocerebrosidase Inhibitors: qHTS Assay for Human alpha-Galactosidase at pH 4.5 (AID 992); further: 0% is about no effect
Chain of Alpha-galactosidase A (Homo sapiens) (P06280 whole entry, looked up): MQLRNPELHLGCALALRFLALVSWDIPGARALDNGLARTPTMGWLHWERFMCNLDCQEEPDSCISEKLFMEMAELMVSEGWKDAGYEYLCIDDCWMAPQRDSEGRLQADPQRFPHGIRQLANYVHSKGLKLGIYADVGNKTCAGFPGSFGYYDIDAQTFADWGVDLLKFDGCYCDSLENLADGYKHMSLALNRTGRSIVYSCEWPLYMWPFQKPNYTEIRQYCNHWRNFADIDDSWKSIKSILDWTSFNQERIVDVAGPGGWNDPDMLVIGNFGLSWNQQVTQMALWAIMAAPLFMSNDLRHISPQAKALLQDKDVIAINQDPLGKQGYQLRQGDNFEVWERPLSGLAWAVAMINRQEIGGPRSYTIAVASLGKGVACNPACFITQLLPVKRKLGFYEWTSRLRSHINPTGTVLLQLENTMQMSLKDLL
Outline: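 Concentration-response curves (0.7 nM to 77 uM final) were modeled with the Hill equation to give AC50. Reactions: 2 nM enzyme, 80 uM fluorogenic alpha-galactoside, pH 4.5 citric acid buffer, 20 min, room temperature.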

[14] = biological target: alpha-glucosidase (Oryza sativa, rice) (UniProt Q653V4); test: Counterscreen for Glucocerebrosidase Inhibitors: qHTS Assay for Rice alpha-Glucosidase at pH 5.0 (AID 997);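 further: 0% = full activity with enzyme and -100% = basal without enzyme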
Outline: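 Rice alpha-glucosidase (4 nM final) with 400 uM 4-methylumbelliferyl-alpha-D-glucopyranoside in citrate buffer pH 5.0, 20 min at room temperature, stopped at pH 10; fluorescence 365/440 nm, compounds 0.7 nM–77 uM, AC50 from Hill fits.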

[15] = biological target: Mitogen-activated protein kinase 10 (Mus musculus) (UniProt Q61831); test: JNK3 AlphaScreen Assay (AID 530; active means well fitted curve in either direction with a large enough effect, not every such curve was filed as active;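 further: kinase came from lysate of stimulated human HepG2 cells; signal reports phosphorylation of biotinylated GST-cJun 1-79 at Ser73 with 10 µM ATP; on the % scale 0 is the no-effect control and ±100 the full control effect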)
Outline: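 JNK3 came from HepG2 lysates pre-activated with IL-1beta and TNF-alpha and phosphorylated biotinylated GST-cJun (1-79) at 10 uM ATP, pH 7.6, room temperature. Compounds were titrated. AlphaScreen signal used anti-phospho-cJun (Ser73) antibody.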

[16] = Confirmation and Secondary Assay for Modulators of Hemoglobin Beta Chain Splicing at IVS2 654 locus (AID 910);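 further: per-well total GFP intensity by laser scanning cytometry after 2-day treatment; potency means the concentration at half of the fitted maximal effect; potency of activators that raise GFP signal by restoring correct splicing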
Outline: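 HeLa cells stably carrying EGFP interrupted by mutant beta-globin IVS2-654 intron (CMV-driven) were treated with compound for 2 days at 37C; corrected splicing was scored as total peak GFP intensity per well (488 nm excitation, 500-520 nm emission).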

[17] = qHTS Assay for Identification of Small Molecule Agonists for Hypoxia Response Element Signaling Pathway (AID 914; active means well fitted activation curve with a large enough effect in the signal ratio, with a control signal flat, not every such curve was filed as active; the % refers to the signal ratio; further: % of control where 0% means no effect); conditions: ME-180 (cervical carcinoma) HRE-bla reporter, beta-lactamase ratio, CoCl2, 17 h; activation: active compounds read high
Outline: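 HRE-bla ME-180 assay for agonist-like enhancement of an EC50 CoCl2 stimulus: 17 h at 37 degrees Celsius, CCF4 for 2.5 h, ratiometric 460/530 nm signal converted to %Activity and fitted to AC50.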

[18] = qHTS Assay for Identification of Small Molecule Agonists for Thrombopoietin (TPO) Signaling Pathway (AID 917); further: on the % scale 0 is the no-effect control and ±100 the full control effect
Outline: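 Murine Ba/F3 cells expressing human TPO receptor and GPIIb-promoter luciferase, IL-3-starved overnight, given compound plus TPO at 26 pM (EC50). After 24 h at 37 C, 5% CO2, luminescence read.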

[19] = Confirmation and Secondary Assay for Modulators of Hemoglobin Beta Chain Splicing at IVS2 705 locus (AID 930);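 further: GFP fluorescence per well restored by corrected splicing of the IVS2-705 intron in EGFP; potency means the concentration at half of the fitted maximal effect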
Outline: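 HeLa IVS2-705 EGFP reporter cells, 500/well, compound 2 d at 37C; correct splicing yields fluorescent EGFP. Control: 500 nM antisense PNA. Read-out: total peak GFP intensity.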

[20] = biological target: Muscarinic acetylcholine receptor M1 (Rattus norvegicus) (UniProt P08482); test: qHTS Assay for Antagonists of Acetylcholine Muscarinic M1 Receptor: Kinetic Measurement of Intracellular Calcium Response (AID 943);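 further: Fluo-4 calcium signal as peak divided by basal fluorescence over 4 min; nearly all actives have a fitted effect of over 75% in size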
Outline: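 Intracellular calcium flux, recorded with Fluo-4 in a kinetic plate reader, served as signal; the response to carbachol at EC80 (100 nM final) was taken as maximal over minimal fluorescence after a 10 min compound pre-incubation in rat M1-CHO cells.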

[21] = biological target: Cytochrome P450 2C9 (Homo sapiens) (UniProt P11712); test: qHTS Assay for Inhibitors and Substrates of Cytochrome P450 2C9 (AID 883); further: on the % scale 0 is the no-effect control and ±100 the full control effect; nearly all actives have a fitted effect of over 60% in size
Chain of Cytochrome P450 2C9 (Homo sapiens) (P11712 whole entry, looked up): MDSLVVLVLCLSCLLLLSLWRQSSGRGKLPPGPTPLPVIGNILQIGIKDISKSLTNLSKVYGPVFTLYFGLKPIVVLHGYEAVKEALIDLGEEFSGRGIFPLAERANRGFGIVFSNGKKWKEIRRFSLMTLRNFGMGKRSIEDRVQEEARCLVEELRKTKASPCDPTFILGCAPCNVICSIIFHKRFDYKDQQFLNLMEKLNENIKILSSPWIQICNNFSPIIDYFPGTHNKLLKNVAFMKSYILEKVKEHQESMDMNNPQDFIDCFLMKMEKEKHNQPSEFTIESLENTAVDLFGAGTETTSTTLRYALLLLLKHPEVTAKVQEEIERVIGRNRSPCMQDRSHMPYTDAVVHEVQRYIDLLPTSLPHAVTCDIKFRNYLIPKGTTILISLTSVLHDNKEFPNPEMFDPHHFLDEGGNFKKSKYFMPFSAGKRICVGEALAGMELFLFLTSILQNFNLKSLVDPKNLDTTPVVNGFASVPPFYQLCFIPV
Outline: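 A luminogenic readout tracked human CYP2C9 (10nM) converting deoxyluciferin (100uM, at KM) in 25mM KPO4 during 60 min at 37C with regenerated NADPH. Values normalized to 57uM sulphaphenazole as complete inhibition.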

[22] = biological target: Cytochrome P450 2D6 (Homo sapiens) (UniProt P10635); test: qHTS Assay for Inhibitors and Substrates of Cytochrome P450 2D6 (AID 891);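 further: luciferin methyl ether substrate demethylated by CYP2D6 with NADPH regeneration; on the % scale 0 is the no-effect control and ±100 the full control effect; nearly all actives have a fitted effect of over 60% in size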
Outline: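 Human CYP2D6 (5 nM) with 30 uM Luciferin-ME EGE (at Km) in 100 mM KPO4, compound preincubated 10 min, then NADPH regeneration system for 60 min at room temperature. Luciferin read by luminescence; normalized to 1.43 uM quinidine.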

[23] = biological target: DNA dC->dU-editing enzyme APOBEC-3G (Homo sapiens) (UniProt Q9HC16); test: qHTS for inhibitors of Vif-A3G interactions: Validation (AID 588379); further: 0% is about no effect
Outline: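 HeLa cells stably expressing Vif and A3G-eYFP, 700 cells/well, incubated overnight at 37 deg C, then exposed to compound overnight at 37 deg C. Inhibition of Vif-mediated degradation read as increased yellow fluorescence (Ex 488/Em 500-530) by laser-scanning cytometry.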

CCc1c(C)c2cc(Cl)c(O)c(CN3CCCCC3)c2oc1=O
inactive: activity change, negative = inhibition [1] 3.67% | Potency [2] > 20.6 µM

C[C@@H]1C(=O)O[C@@H]2C[C@@]34[C@H]5C[C@@H](C(C)(C)C)[C@@]36[C@@H](OC(=O)[C@@H]6O)O[C@]4(C(=O)O5)[C@@]12O
inactive: Potency [3] | Potency [2] > 46 µM | Potency [4] > 46 µM

C[C@H](N)C1CCC(C(=O)Nc2ccncc2)CC1 (some centres undefined)
inactive: Potency [3] | activity change, negative = inhibition [5] 3.2% [at 38 µM] | activity, negative = inhibition [6] -8.56% [at 38 µM] | Potency [2] > 46 µM | Potency [4] > 46 µM | Potency [7] | outcome [8] | Potency [9] | Potency [11] | outcome [12] | outcome [13] | outcome [14]
active: Potency [10] 7.94 µM

OC[C@@H]1O[C@@H](n2cnc3cncnc32)[C@@H](O)[C@H]1O
active: Potency [16] 5.01 µM | Potency [19] 12.6 µM
inactive: Potency [3] | activity change, negative = inhibition [5] -10.9% [at 38 µM] | activity, negative = inhibition [6] -14.6% [at 38 µM] | Potency [2] > 46 µM | Potency [4] > 46 µM | Potency [15] | Potency [7] | outcome [8] | activation [17] 4.26% | Potency [18] | Potency [20] | Potency [11] | outcome [12] | outcome [13] | outcome [14]

O=c1cc(-c2ccccc2O)oc2c1ccc1ccccc12
active: Potency [3] 0.501 µM
inactive: Potency [2] > 46 µM | Potency [4] > 46 µM | Potency [15] | Potency [7] | Potency [21] | Potency [9] | Potency [22] | outcome [23]
